aSyn UTR act = Activators working through SNCA 5'UTR binding (MLPCN); 7.1% of 300,000 active; activity score, % (tested at 7.5 µM), hits read low; alpha-synuclein 5'UTR reporter, activators screen; in the data active means activity score below about -60%
An asterisk follows results filed as active; ! = repeats disagree. The list is a sample of the results.

SMILES	aSyn UTR act
COc1ccc(C(=O)c2c(C(F)(F)F)oc3c2C(=O)c2ccccc2C3=O)cc1	109
CCCCN1C(=O)/C(=C2\SC(N3CCCCC3)=NC2=O)c2ccccc21	-149*
O=C(/C=C/c1cccc(Cl)c1)c1ccc([N+](=O)[O-])o1	91
COc1ccc(-c2nc3cccc(C)n3c2NCC2CCCO2)cc1O (stereo not drawn)	-99*
Cn1c(=N)n(CC(=O)c2ccccc2)c2ccccc21	90
COC(=O)CC(=O)CSc1nc2c(cc1C#N)CCCCC2	-62*
COc1ccc(N=Cc2nc(-c3ccccc3)oc2OC(=O)c2ccccc2)cc1	-92*
CCCn1c(SCc2nc3ccccc3s2)n[nH]c1=O	-165*
Nc1ccc2oc(-c3cccc4ccccc34)nc2c1	71
CCOC(=O)c1c(NC2OC(=O)c3c2ccc(OC)c3OC)sc(C(=O)OC(C)(C)C)c1C (stereo not drawn)	-80*
O=C(CSc1n[nH]c(-c2ccccc2O)n1)N1CCOCC1	-70*
Nc1ccc(Oc2cc(N)cc(Oc3ccccc3)c2)cc1	-173*
O=C(CCN1C(=O)c2cccc3cccc(c23)C1=O)N1CCOCC1	-102*
O=[N+]([O-])c1ccc(-c2cn(-c3ccccc3)c(=S)[nH]2)cc1	-101*
Cc1c(Cl)cccc1N=c1c([N+](=O)[O-])nn(-c2ccccc2)n1O	-141*
COC(=O)Cc1ccc2oc(-c3cccnc3)nc2c1	-64*
Nc1nnnn1/N=C/C=C/c1ccccc1	-115*
O=C(/C=C/c1ccccc1)OCc1cncs1	-103*
Cc1ccsc1/C=N/n1cnc2sc(C)c(C)c2c1=O	-101*
CCOC(=O)c1nn(-c2ccc(C)cc2)cc1O	-62*
COn1c(-c2ccc(Cl)cc2)nc2ccc(Cl)cc21	-114*
CC(/C=N/NC(=O)Cc1cccn1C)=C\c1ccco1	-69*
O=C(c1ccco1)N1CCN(Cc2c(F)cccc2Cl)CC1	-75*
CC(=O)c1ccc(NC(=O)c2cccc(NC(=O)c3ccccc3)c2)cc1	-116*
O=C(Nc1nc(-c2cccs2)cs1)c1ccco1	-85*
SMILES	aSyn UTR act
Cn1c(-c2cc3ccc(OC(=O)C(C)(C)C)cc3oc2=O)nc2ccccc21	-117*
Cc1[nH]nc2nc(SCC(=O)NCCC3=CCCCC3)n(-c3ccc(Br)cc3)c(=N)c12	75
O=C(Cn1cc(SCc2cccc(Cl)c2)c2ccccc21)N1CCOCC1	-153*
Cc1nc2ccc(NC(=O)c3ccco3)cc2s1	-90*
CCN(CC)S(=O)(=O)c1ccc(N=Nc2cc(C)cc(Br)c2O)cc1	-76*
CCN(CC)c1cc(C)c2cc(NC(=O)c3cccs3)ccc2n1	-65*
Clc1ccc(/C(Cc2nc3ccccc3[nH]2)=N\Nc2ccccc2)cc1	-115*
CCCOc1ccc2cc(-c3ccccn3)c(=O)oc2c1	77
Cc1ccc(NC(=O)C(=O)Nc2ccccn2)cc1	71
Cc1ccc(-c2cc3nc(C)cc(C)n3n2)cc1	-109*
COc1ccc(OC)c(NC(=O)c2cc(-c3cc(C)ccc3O)n[nH]2)c1	-104*
Cc1cccc(/C=C/c2nc3ccccc3c(=O)[nH]2)c1	-94*
Cc1cc(NC(=O)COc2ccc(C)c(C)c2)no1	-62*
Cc1sc(NC(=O)c2ccc(Br)s2)c(C(N)=O)c1C	-225*
COC(=O)c1cccc(NC(=O)c2cc3ccccc3o2)c1	-105*
O=C(CCl)N1CCCC1c1ccc2c(c1)OCCO2 (stereo not drawn)	-152*
CN(C)CCCNC(=S)NCC(c1ccc(Cl)cc1Cl)c1c[nH]c2ccccc12 (stereo not drawn)	111
O=S(=O)(c1ccc(F)cc1)c1snnc1-c1ccccc1	-76*
Nc1ccc(C(=O)N/N=C/c2ccccc2)cc1	-140*
CC1=Nc2cc(C(=O)NCc3ccco3)ccc2Sc2ccc(C)cc21	101
COc1ccc(CCNC(=O)C2CC(c3ccccc3[N+](=O)[O-])=NO2)cc1 (stereo not drawn)	-95*
COc1ccccc1/C=C/C1(C(=O)NC2CCCC2)CC(=O)N1c1ccccc1 (stereo not drawn)	-138*
CCN(CC)C(=O)c1ccc(COc2ccc(Cl)c(C)c2)o1	-119*
O=[N+]([O-])c1cc(C(F)(F)F)ccc1NCCOc1ccccc1	-124*
O=C(Nc1ccc(N2CCN(C(=O)c3ccccc3F)CC2)cc1)c1cncc(Br)c1	-74*
SMILES	aSyn UTR act
Cc1cc(C)c(C#N)c(SCc2nnc(-c3ccccc3)o2)n1	102
Cc1ccc(NC(=O)c2noc3c2CCCCC3)cc1	-117*
O=C(N/N=C/C(Cl)=C/c1ccccc1)c1ccccn1	-66*
Oc1ccc(/C=N/Nc2ccc(C(F)(F)F)cn2)cc1	-280*
COc1ccccc1/C=C/C(=O)NC(=S)Nc1ccccn1	-126*
CC(=O)Nc1cccc(NC(=O)C(=O)c2cn(CC(=O)N3CCCCC3)c3ccccc23)c1	-121*
COc1c(O)cc2c(c1O)C(=O)CC(c1ccccc1)O2 (stereo not drawn)	-102*
CCOC(=O)/C(N=Nc1ccc2c(c1)OCO2)=C(\C)O	-123*
Cc1nc2cc(-c3ccccc3)[nH]n2c(=O)c1C	-114*
OC(COc1ccc2ccccc2c1Cl)CN1CCOCC1 (stereo not drawn)	-150*
Cc1csc(SCC(=O)c2cc(C)n(Cc3cccs3)c2C)n1	73
Cc1cc(Cl)ccc1OCc1cn2cccnc2n1	-124*
Cc1ccnc(NC(=O)c2cccc(S(=O)(=O)N3CCCc4ccccc43)c2)c1	-128*
CC1CCCN(C(=S)Nc2ccc(Nc3ccccc3)cc2)C1 (stereo not drawn)	-123*
CCn1c(-c2cccnc2Cl)nc2cc(Cl)c(Cl)cc21	-119*
c1ccc2c(c1)CCN(c1nc3cc4c(cc3s1)OCCO4)C2	75
Cc1ccc(Nc2nc(-c3ccccc3)c(CC(=O)O)s2)cc1	-155*
CC1CCC(C(C)C)C(OC(=O)Cn2c(-c3ccc(Cl)cc3)[n+](C)c3ccccc32)C1 (stereo not drawn)	61
O=C(Nc1ccc(N2CCOCC2)cc1)Nc1ccc2nc(-c3ccco3)c(-c3ccco3)nc2c1	112
COC(=O)CSc1nc2ccccn2c(=O)c1C=O	-173*
CC1CCCC(C)N1CCCNC(=O)c1ccc2nc(N3CCCCC3)sc2c1 (stereo not drawn)	-237*
Cc1ccc(NC2c3ncccc3C(=O)N2c2ccccc2C)cc1C (stereo not drawn)	-168*
O=C(CCl)Nc1ccc2c(c1)OCO2	-90*
CCCNC(=O)c1cccc(COc2ccccc2OC)c1	-107*
Cc1ccc(-c2nc(NCc3ccco3)n(C(=O)c3ccco3)n2)cc1	-143*
SMILES	aSyn UTR act
N/C(=N\OC(=O)c1ccc(F)cc1)c1ccc(Br)cc1	-143*
CCOC(=O)COc1ccccc1C1Nc2ccccc2C(=O)N1c1cccc(Cl)c1 (stereo not drawn)	-107*
O=C(Nc1ccccc1)c1ccn[nH]1	-191*
Cc1ccccc1Nc1nn2c(=O)c3ccccc3nc2s1	-155*
COc1ccc(/C(O)=C/c2nc3ccccc3n(-c3ccccc3)c2=O)cc1	-84*
CCS(=O)(=O)Nc1ccc(C2=NN(S(C)(=O)=O)C(c3cccs3)C2)cc1 (stereo not drawn)	-101*
Oc1c(/C=N/Nc2cccc3cccnc23)ccc2ccccc12	-164*
Cc1cccc(NC(=O)Cc2noc3ccccc23)c1	-82*
O=C(CSc1nc2ccccc2s1)c1ccc(O)cc1O	-66*
Cc1ccc(-n2cnc3cc(NCc4cccs4)ccc32)cc1	-94*
O=C(Nc1ccc(Cl)cn1)c1ccc(Oc2ccccc2)cc1	-143*
Nc1nc(N)nc(COc2ccccc2)n1	-106*
COc1ccc(NC(=O)C(=S)N2CCCC2)cc1	-63*
